KLK7 zymogen act = proKLK7 (human) activation, primary screen. purified proKLK7, EDANS-DABCYL substrate fluorescence; 100% is mature enzyme control, 0% vehicle. 370,000 tested, 0.9% active. P49862. activation, % at 7 µM;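 active = activation above the mean of all tested compounds plus 3 SD, computed per campaign excluding outliers beyond control limits, cut at about 13% in these data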
PP1 counter = PP1-alpha (human) inhibition in PP5 counter-screen; P62136; purified PP1alpha, OMFP fluorescence; inhibition, % at 6.7 µM; 320,000 tested, 0.9% active;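 active = inhibition above the mean inhibition of all tested compounds plus 3 SD, computed separately for each screening campaign, cut at about 15% in these data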
Target sequence (P62136 whole entry, looked up): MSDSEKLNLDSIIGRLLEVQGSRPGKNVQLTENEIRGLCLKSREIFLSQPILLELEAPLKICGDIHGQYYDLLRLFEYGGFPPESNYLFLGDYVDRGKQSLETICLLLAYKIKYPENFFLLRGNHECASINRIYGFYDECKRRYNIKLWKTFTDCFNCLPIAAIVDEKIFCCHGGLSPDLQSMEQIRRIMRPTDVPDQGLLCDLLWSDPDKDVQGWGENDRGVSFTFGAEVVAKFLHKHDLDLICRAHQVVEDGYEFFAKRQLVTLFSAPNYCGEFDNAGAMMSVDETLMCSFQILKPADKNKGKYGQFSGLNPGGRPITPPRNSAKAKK
Rev-erbA mod = modulates human Rev-erb alpha binding to DNA | P20393 | Rev-erbα–FITC-DNA binding, fluorescence polarization, 90 min | activity, % at 10 µM | 370,000 tested, 0.79% active | AID 1259318;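 active = activity above about 14%, limit read from the data; passing the limit was not always enough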;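 also: 0% = DMSO wells with 35 nM protein and 100% = DMSO wells with 750 nM protein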
PG9 binder = PG9 antibody binding by small molecule; 360,000 tested, 0.43% active; inhibition, % at 6.7 µM; TR-FRET gp120-PG9 antibody binding; in the data active = inhibition above about 8.5%
PP5 inh = inhibitors of human protein phosphatase 5 (PP5). purified PP5c, OMFP substrate fluorescence. 320,000 tested, 0.18% active. inhibition, % at 6.7 µM. AID 1987. P53041;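 active = inhibition above the campaign's mean inhibition across all tested compounds plus 3 SD, cut at about 9.5% in these data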;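 also: 0% = DMSO only and 100% = 100 µM cantharidin control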
GASC-1 inh = blocks human GASC-1 demethylase activity; 330,000 tested, 0.069% active; Q9H3R0; GST-JMJD2C(1-420) H3K9me3 demethylation, DELFIA europium; inhibition, % at 2.35 µM;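 active = more than half of a compound's replicate wells show inhibition beyond 50%, single wells judged on their own value; inconclusive = some, but no more than half, of replicates pass 50% inhibition; inactive = no replicate passes 50% inhibition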;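 also: signal counts dimethyl H3K9 product captured on neutravidin plate; 0% = median of DMSO wells and 100% = 0.3 times that DMSO median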
proKLK7 act conf = proKLK7 activation, confirmation. purified proKLK7, EDANS-DABCYL substrate fluorescence; scaled: vehicle 0, mature enzyme 100. shares compounds with KLK7 zymogen act. AID 686949. activation, % at 7 µM. 3,200 tested, 68% active;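 active = activation, as change over the incubation, above the mean of all tested compounds plus 3 SD, cut at about 13% in these data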
EDANS-DABCYL int = fluorescence interference counter-screen for KLK7 activators | shares compounds with KLK7 zymogen act | EDANS-DABCYL substrate fluorescence interference, no enzyme, 4 h; solvent 0%, active enzyme control 100% | activation, % at 7 µM | 3,200 tested, 80% active;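 active = activation above the all-compound mean plus 3 SD, ignoring values outside control-based bounds, cut at about 4.8% in these data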;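 also: value is the 4 h activation minus the activation read at time zero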
* hit, by the source's call; ? = inconclusive; . = no result given. Rows were chosen to be rich in hits. Some 2.8% of all compounds tested hit in one or more screens of this group.

SMILES	KLK7 zymogen act	PP1 counter	Rev-erbA mod	PG9 binder	PP5 inh	GASC-1 inh	proKLK7 act conf	EDANS-DABCYL int
Nc1ccc2cc3[nH]c4cc(N)ccc4c3nc2c1	86*	.	2	-22	.	.	75*	75*
O=C1CCC[C@H]2C[C@H](NCCc3ccncc3)CC[C@]23CCCN13	.	.	-7	.	.	.	.	.
CN(C)Cc1c(O)ccc2c3c(c(=O)oc12)CCCCC3	48*	-3	-5	2	3	-2	57*	78*
COc1cc(OCc2ccccc2)c2c(CCC(=O)O)cc(=O)oc2c1	89*	.	-5	-1	.	.	59*	58*
CCOc1ccccc1C(=O)OCC(=O)Nc1nnc(-c2ccccc2)o1	-1	5	-9	0	1	4	.	.
O=C1Nc2ccccc2O/C1=C\c1c(F)cccc1Cl	17*	1	1	1	3	-1	-69	-54
COc1ccc(-c2ccccc2C2Cc3nnccc3CN2)cc1 (centres undefined)	1	.	-1	0	.	.	.	.
COc1cc2c(cc1OC)CN(C(=O)NS(=O)(=O)c1ccc(C)cc1)CC2	20*	1	3	-1	1	2	4	1
Cc1ccc(-c2nc3c(C)cc(Br)cn3c2Cc2ccccc2C(F)(F)F)cc1	0	.	20	0	.	.	.	.
CC(C)c1nc(N(C)S(C)(=O)=O)nc(-c2ccc(F)cc2)c1/C=C/[C@@H](O)C[C@@H](O)CC(=O)O	.	.	1	.	.	.	.	.
CCNC(=S)NNC(=O)c1cccn(Cc2ccc(Cl)cc2Cl)c1=O	32*	1	-1	1	1	20	31*	47*
Cc1ccc(O)c(NC(=O)c2ccc3c(c2)C(=O)N(CC(C)C)C3=O)c1	0	0	-3	1	3	-5	.	.
CCOc1ccc(-c2cncc3nccn23)cc1	17*	.	-7	0	.	.	33*	36*
COc1ccc(C(=O)Nc2ccc3oc(-c4cccc(F)c4)nc3c2)cc1OC	-1	-1	7	2	1	5	.	.
COc1ccc(CNS(=O)(=O)CC2NCc3cc(OC)ccc32)cc1 (centres undefined)	-1	.	0	.	.	.	.	.
COc1cc(/C=N/NC(=O)c2cccnc2)ccc1OCC(=O)Nc1ccccc1Cl	0	-2	-1	0	1	-4	.	.
CC1(C)S[C@@H]2[C@H](NC(=O)[C@H](N)c3ccccc3)C(=O)N2[C@H]1C(=O)OC1OC(=O)c2ccccc21 (some centres undefined)	16*	-1	-2	-1	-1	.	6	4.6*
CNC(=O)c1cc2c(=O)n3cccc(C)c3nc2n(C(C)C)c1=N	91*	-1	-5	2	0	-2	71*	71*
CCOC(=O)c1cnn(-c2sc(C(=O)OCC)c(C)c2C(=O)OCC)c1N	18*	-6	9	1	2	-14	1	1
Cc1c(-c2ccccc2)c(=O)oc2cc(O)ccc12	25*	-3	-4	-2	-1	5	65*	69*
Fc1ccc(-[n+]2nc(Nc3ccccc3)sc2-c2c(Cl)cccc2Cl)cc1	1	13	1	-4	-5	1	.	.
CSCCNC(=O)C1(C)CCN1C(=O)CCc1ccccc1 (centres undefined)	16*	.	3	-3	.	.	0	0
O=S1(=O)N[C@H](c2ccccc2)COc2cc(Br)ccc21	0	.	0	1	.	.	.	.
